In PubChem BioAssay (NCI):
About 79,000 compounds went through this panel and 15% of them were active in at least one assay; those are over-represented in the sample as a whole. Calls of active or inactive are those of the source. Cut-off read from the data, not from the text of the source: active = growth inhibition above about 70%; inactive = the rest.

How the values were obtained:
[1] = NCI Yeast Anticancer Drug Screen. Data for the rad52 strain (AID 147);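 note: 0% = growth of vehicle-treated control cultures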; conditions: S. cerevisiae rad52 mutant growth inhibition, hits give high values
Summary of the method: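 Here a repair-compromised yeast strain receives each compound; its growth is then quantified and normalised to vehicle-only controls.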

[2] = NCI Yeast Anticancer Drug Screen. Data for the rad50EPP+ strain (AID 151);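 note: 0% = growth of vehicle-treated control cultures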; conditions: S. cerevisiae rad50 mutant strain, hits give high values
Summary of the method: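 Read-out is yeast growth inhibition relative to vehicle; cells used were the rad50EPP+ strain.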

[3] = NCI Yeast Anticancer Drug Screen. Data for the mgt1 strain (AID 153); conditions: S. cerevisiae mgt1 mutant growth inhibition, hits give high values
Summary of the method: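 Measured: inhibition of mgt1 yeast growth by compound, normalized to vehicle-treated cultures.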

[4] = NCI Yeast Anticancer Drug Screen. Data for the rad50 strain (AID 155);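 note: 0% = growth of vehicle-only cultures of the same strain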; conditions: S. cerevisiae rad50 strain growth inhibition, hits give high values
Summary of the method: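 Genetically altered yeast (DNA repair pathway); compound treatment; growth inhibition vs vehicle ctrl.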

[5] = NCI Yeast Anticancer Drug Screen. Data for the mec2-1 strain (AID 157); conditions: S. cerevisiae mec2-1 strain, hits give high values
Summary of the method: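 Using mec2-1 yeast: add compound, measure growth, express inhibition versus vehicle-treated cultures.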

[6] = NCI Yeast Anticancer Drug Screen. Data for the rad14 strain (AID 159);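 note: 0% = growth of vehicle-treated control cultures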; conditions: S. cerevisiae rad14 strain growth inhibition, hits give high values
Summary of the method: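 Test compounds were applied to a repair-deficient yeast strain. Its growth was then compared with that of cultures given vehicle alone, and inhibition was expressed relative to those controls.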

[7] = NCI Yeast Anticancer Drug Screen. Data for the sgs1 mgt1 strain (AID 161);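 note: 0% = growth of cultures given vehicle only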; conditions: S. cerevisiae sgs1 mgt1 strain, hits give high values
Summary of the method: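 Growth of a repair-deficient yeast mutant was monitored after compound treatment and expressed as inhibition relative to vehicle-treated cultures.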

[8] = NCI Yeast Anticancer Drug Screen. Data for the CLN2oe strain (AID 163);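 note: 0% = growth of vehicle-only control cultures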; conditions: S. cerevisiae CLN2oe strain, hits give high values
Summary of the method: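 Whole-cell yeast growth assay. A strain engineered for altered cell-cycle control received compound, and inhibition relative to vehicle-treated cultures was recorded.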

[9] = NCI Yeast Anticancer Drug Screen. Data for the cln2 rad14 strain (AID 165);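 note: 0% = growth equal to vehicle treated cultures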; conditions: S. cerevisiae cln2 rad14 strain, hits give high values
Summary of the method: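 Yeast strain cln2 rad14, bearing defects in cell cycle control and DNA repair, serves as the test system; values reflect growth inhibition compared with vehicle.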

[10] = NCI Yeast Anticancer Drug Screen. Data for the bub3 strain (AID 167); conditions: S. cerevisiae bub3 mutant strain, hits give high values
Summary of the method: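 Yeast carrying a defined mutation is treated with each compound, and growth is compared with that of vehicle-exposed cells to give inhibition.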

[11] = NCI Yeast Anticancer Drug Screen. Data for the wt2 strain (AID 169);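 note: 0% = growth of vehicle-treated yeast cultures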; conditions: S. cerevisiae wt2 strain growth inhibition, hits give high values
Summary of the method: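 Treated yeast vs. vehicle-treated yeast: growth inhibition determined.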

[12] = NCI Yeast Anticancer Drug Screen. Data for the mlh1 strain (AID 171);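 note: 0% = growth of vehicle-treated control cultures of the same strain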; conditions: S. cerevisiae mlh1 strain growth inhibition, hits give high values
Summary of the method: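 A yeast strain with a defined genetic lesion serves as the test organism. Cultures receive compound or vehicle, and growth is measured.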

[13] = NCI Yeast Anticancer Drug Screen. Data for the sgs1 strain (AID 173);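 note: 0% = growth of vehicle-only control cultures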; conditions: S. cerevisiae sgs1 mutant, hits give high values
Summary of the method: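 A genetically defined yeast mutant is incubated with the test compound, and its growth is compared to that of the same strain given vehicle.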

[14] = NCI Yeast Anticancer Drug Screen. Data for the mlh1 rad18 strain (AID 175); conditions: S. cerevisiae mlh1 rad18 strain growth inhibition, hits give high values
Summary of the method: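 Steps: expose repair-defective yeast to compound; measure growth; express inhibition against vehicle-treated controls.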

[15] = NCI Yeast Anticancer Drug Screen. Data for the rad18 strain (AID 177); conditions: S. cerevisiae rad18 mutant growth inhibition, hits give high values
Summary of the method: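 Measured value is growth inhibition of a yeast strain bearing a DNA repair alteration, referenced to vehicle-treated cells.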

[16] = at 5.0 µM (retest, dose inferred, filed as 0.5)
[17] = at 50.0 µM (retest, dose inferred, filed as 5.0)

Measured: growth inhibition

Cc1cc(Cl)ccc1NC(=O)/C(Cl)=C(/Cl)C(=O)O
inactive: [1]; at 1.2 µM 2% | [1]; at 3.7 µM 6% | [1]; at 11.0 µM 21% | [2]; at 1.2 µM 5% | [2]; at 3.7 µM 11% | [2]; at 11.0 µM 25% | [3]; at 1.2 µM 0% | [3]; at 3.7 µM 5% | [3]; at 11.0 µM 8% | [3]; at 33.0 µM 29% | [4]; at 1.2 µM 1% | [4]; at 3.7 µM 6% | [4]; [16] -1% | [4]; at 11.0 µM 16% | [4]; [17] 22% | [5]; at 1.2 µM 3% | [5]; at 3.7 µM 6% | [5]; [16] 3% | [5]; at 11.0 µM 11% | [5]; at 33.0 µM 51% | [5]; [17] 23% | [6]; at 1.2 µM 2% | [6]; at 3.7 µM 5% | [6]; at 11.0 µM 13% | [6]; at 33.0 µM 34% | [7]; [16] 0% | [7]; [17] 37% | [8]; at 1.2 µM -1% | [8]; at 3.7 µM 3% | [8]; at 11.0 µM 1% | [8]; at 33.0 µM 11% | [9]; [16] -4% | [9]; [17] 11% | [10]; at 1.2 µM 2% | [10]; at 3.7 µM 4% | [10]; [16] 3% | [10]; at 11.0 µM 12% | [10]; at 33.0 µM 56% | [10]; [17] 37% | [11]; at 1.2 µM 0% | [11]; at 3.7 µM 1% | [11]; at 11.0 µM 5% | [11]; at 33.0 µM 18% | [12]; at 1.2 µM -1% | [12]; at 3.7 µM 2% | [12]; at 11.0 µM 5% | [12]; at 33.0 µM 22% | [13]; at 1.2 µM 2% | [13]; at 3.7 µM 2% | [13]; at 11.0 µM 11% | [13]; at 33.0 µM 55% | [14]; [16] 0% | [14]; [17] 17% | [15]; at 1.2 µM -2% | [15]; at 3.7 µM 0% | [15]; at 11.0 µM 11% | [15]; at 33.0 µM 30%
active: [1]; at 33.0 µM 70% | [1]; at 100.0 µM 99% | [2]; at 33.0 µM 78% | [2]; at 100.0 µM 99% | [3]; at 100.0 µM 100% | [4]; at 33.0 µM 81% | [4]; at 50.0 µM 99.5% | [4]; at 100.0 µM 99% | [5]; at 50.0 µM 97.7% | [5]; at 100.0 µM 100% | [6]; at 100.0 µM 100% | [7]; at 50.0 µM 99.7% | [8]; at 100.0 µM 99% | [9]; at 50.0 µM 98.8% | [10]; at 50.0 µM 99.6% | [10]; at 100.0 µM 99% | [11]; at 100.0 µM 100% | [12]; at 100.0 µM 100% | [13]; at 100.0 µM 99% | [14]; at 50.0 µM 99.3% | [15]; at 100.0 µM 99%
